Source: PubChem (several laboratories)
PREPL inh: inhibits the human prolyl oligopeptidase-like enzyme. Q4J6C6. recombinant PREPL, fluorescence polarization activity-based probe. inhibition, % at 5.96 µM. 0.68% of 320,000 active. AID 2751;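 further: 0% = enzyme with DMSO and 100% = wells lacking enzyme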
Target sequence (Q4J6C6 whole entry, looked up): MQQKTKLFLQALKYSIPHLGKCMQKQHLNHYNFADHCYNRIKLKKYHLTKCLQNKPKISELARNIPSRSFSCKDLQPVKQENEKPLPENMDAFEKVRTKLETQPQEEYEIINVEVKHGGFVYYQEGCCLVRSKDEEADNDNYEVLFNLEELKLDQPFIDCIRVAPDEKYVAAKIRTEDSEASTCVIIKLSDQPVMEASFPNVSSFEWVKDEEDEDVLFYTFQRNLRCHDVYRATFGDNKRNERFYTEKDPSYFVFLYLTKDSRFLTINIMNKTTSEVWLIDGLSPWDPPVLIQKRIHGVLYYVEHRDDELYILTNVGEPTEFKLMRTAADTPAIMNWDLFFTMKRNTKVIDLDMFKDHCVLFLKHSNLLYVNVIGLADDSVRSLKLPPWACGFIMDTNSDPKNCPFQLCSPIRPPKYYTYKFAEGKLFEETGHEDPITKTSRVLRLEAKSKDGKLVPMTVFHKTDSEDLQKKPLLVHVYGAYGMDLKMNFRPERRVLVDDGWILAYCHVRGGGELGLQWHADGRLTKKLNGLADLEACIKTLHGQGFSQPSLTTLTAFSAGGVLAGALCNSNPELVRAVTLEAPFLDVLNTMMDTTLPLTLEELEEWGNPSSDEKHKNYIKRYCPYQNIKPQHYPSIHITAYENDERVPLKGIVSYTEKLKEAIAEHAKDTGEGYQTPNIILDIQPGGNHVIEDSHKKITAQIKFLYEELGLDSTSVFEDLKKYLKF
Fam108B counter: Fam108B inhibition, counter-screen for RBBP9 inhibitors. recombinant Fam108B, FP-Rh probe fluorescence polarization. inhibition, % at 9.51 µM. 0.33% of 300,000 active;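 active means inhibition above the screen mean inhibition plus 3 SD, computed separately per campaign, cut at about 18% in these data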;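 further: inhibitors lower polarization as less probe binds the enzyme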
PME-1 inh: blocks human protein phosphatase methylesterase 1. AID 2130. recombinant PME-1, FP-Rh probe fluorescence polarization. Q9Y570. inhibition, % at 5.9 µM. 0.53% of 320,000 active;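 active means inhibition above the campaign mean of all compounds plus 3 SD, cut at about 26% in these data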;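 further: competitive labeling of PME-1 active site by serine hydrolase directed probe; 0% = PME-1 with DMSO and 100% = wells lacking PME-1 enzyme; inhibitors block probe labeling so polarization falls and inhibition rises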
LYPLA2 inh: LYPLA2 (human) inhibition in PME1 counter-screen | inhibition, % at 5.9 µM | O95372 | recombinant LYPLA2, FP-Rh probe fluorescence polarization | 0.38% of 320,000 active | AID 2177;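 active means inhibition above the screen-wide mean plus 3 SD, limit set per campaign, cut at about 26% in these data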;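 further: 0% = LYPLA2 with DMSO and 100% = wells lacking LYPLA2 enzyme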
MEX-5 binding: C. elegans MEX-5 TCR-2 RNA binding activity; Q9XUB2; MEX-5/FITC-TCR2 RNA binding, fluorescence polarization; active compounds read low; activity score (negative = inhibition of binding), % at 10 µM; 0.38% of 300,000 active;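 active means inhibition past about -25% in most replicates, and total fluorescence under double the plate's negative control median, limit read from the data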;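 further: 0% = DMSO and -100% = 5 µM competing unlabeled TCR2 RNA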
LYPLA1 counter: LYPLA1 (human) inhibition in PME1 counter-screen | O75608 | recombinant LYPLA1, FP-Rh probe fluorescence polarization | inhibition, % at 5.9 µM | 0.16% of 320,000 active | AID 2174;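 active means inhibition above the mean of all tested compounds plus 3 SD, set per campaign, cut at about 14% in these data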;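 further: inhibitors block serine hydrolase probe labeling of LYPLA1 so polarization falls; 0% = enzyme with DMSO and 100% = wells lacking LYPLA1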
LYPLA2 confirm: counter-screen for PME1 inhibitors: confirmation of human LYPLA2 inhibitors. shares compounds with LYPLA2 inh. recombinant LYPLA2, FP-Rh probe fluorescence polarization. inhibition, % at 5.9 µM. 72% of 1,100 active;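 active means mean inhibition across replicates above the hit cutoff set in the primary screen, cut at about 26% in these data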;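 further: blocked labeling of the enzyme by serine hydrolase FP-Rh probe lowers polarization; 0% = enzyme with DMSO and 100% = wells lacking LYPLA2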
LYPLA2 ABPP: inhibitors of human LYPLA2. shares compounds with LYPLA2 inh. rhLYPLA2 in mouse brain proteome, gel ABPP FP-Rh. inhibition, % at 20 µM. 30% of 150 active. AID 652029;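 active means inhibition of LYPLA2 enzyme probe labeling above about 50%, limit read from the data; inactive means inhibition below that limit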;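 further: loss of FP-Rh probe labeling of the LYPLA2 gel band measured as band density; 0% = DMSO only control band and 100% = blank gel background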
PREPL confirm: human PREPL inhibition, confirmation. shares compounds with PREPL inh. recombinant PREPL, fluorescence polarization activity probe. inhibition, % at 5.96 µM. 67% of 2,000 active;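 further: 0% = protein with DMSO and 100% = wells lacking protein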
Active calls of the source: *; u = inconclusive; x = no result shown. Compounds with a hit are over-represented: about 1.6% of the library has one in this group of screens. Unless noted, no stated cut-off is given here; in the data, active means inhibition above about 43%; inactive means the rest.

SMILES | PREPL inh | Fam108B counter | PME-1 inh | LYPLA2 inh | MEX-5 binding | LYPLA1 counter | PREPL confirm | others
OC(c1ccccc1)(c1ccccc1)C1CCCN1 (stereo not drawn) | -3 | -4 | -1 | 3 | -1 | -2 | x
O=C(/C=C/c1ccc2c(c1)OCO2)c1c(O)n(CCC2=CCCCC2)c(=O)[nH]c1=O | 9 | -7 | -8 | -7 | x | -3 | x
CN1C(=O)C(=Cc2cn(CC(=O)N3CCCC3)c3ccccc23)C(=O)N(C)C1=O | -11 | 1 | 1 | -4 | u | -8 | x
Oc1ccc(CC2CC3CCN2CC3)cc1O (stereo not drawn) | 1 | -1 | 3 | -3 | -1 | 1 | x
O=C(COc1ccc(Cl)cc1Cl)N1CCN(C/C=C/c2ccccc2)CC1 | -18 | 2 | 3 | 76* | 1 | 13 | x | LYPLA2 confirm=78*;LYPLA2 ABPP=56*
Cc1nc2cc(C(F)(F)F)ccc2n1C1CCN(Cc2nnnn2Cc2cccs2)CC1 | 8 | 1 | -4 | 27* | 2 | -1 | x | LYPLA2 confirm=23
COC(=O)[C@@H]1C[C@@]1(C)[C@@H](NP(=O)(c1ccccc1)c1ccccc1)c1ccccc1 | 48* | -2 | 8 | 0 | -4 | 2 | 56*
CC1COC2N=C(N[N+](=O)[O-])NC2O1 (stereo not drawn) | 13 | 5 | 0 | -5 | 0 | -4 | x
Cc1ccc(C[n+]2c(-c3ccc(C)cc3)cc(-c3ccc(C)cc3)cc2-c2ccc(C)cc2)cc1 | 55* | 3 | 2 | 1 | 2 | 1 | 52*
CN1C[C@H](CNC(=O)OCc2ccccc2)C[C@@H]2c3cccc4c3c(cn4C)C[C@H]21 | 64* | 2 | 2 | 3 | -7 | 0 | 61*
CCCNC(=O)N1[C@H]2CC[C@@H]1C(C(=O)OC)=C(c1cccc(C#N)c1)C2 | -1 | x | 1 | -6 | x | -1 | x
Cc1[nH]c2ccc(OCc3ccccc3)cc2c1CCN | 50* | 8 | -1 | -2 | 0 | -3 | 44*
CN1/C(=C\C=Nc2ccccc2)C(C)(C)c2ccccc21 | -54 | -14 | -18 | -18 | -1 | -6 | x
Cc1ccc(-c2cc(-c3ccc(C)cc3)[n+](-c3ccc(C(=O)O)cc3)c(-c3ccc(C)cc3)c2)cc1 | 2 | -1 | 6 | 6 | -2 | 4 | x
COc1ccc(CN2CCN(Cc3ccccc3F)CC2)cc1 | -8 | 1 | -6 | 1 | -5 | -1 | x
CCN1C[C@]2(COC)CC[C@H](O)[C@]34C1[C@](O)([C@@H](OC)[C@H]23)[C@@]1(O)C[C@H](OC)[C@H]2C[C@@H]4[C@@H]1[C@H]2OC | 1 | 2 | -3 | 0 | x | 1 | x
CCCCn1c(O)c(C(CC)=NCc2ccc3c(c2)OCO3)c(=O)[nH]c1=O | 49* | 1 | -4 | 12 | -2 | -4 | 49*
CCN(CC)c1ccc(CN2CC=C(c3ccc(F)cc3)CC2)cc1 | 46* | -2 | 4 | -3 | 0 | -1 | 37
O=C(c1ccc2c(c1)N(Cc1ccccc1)CCS2)N1CCC2(CC1)OCCO2 | 58* | 0 | 7 | 2 | 1 | 5 | 55*
Brc1ccc(-[n+]2c(-c3ccccc3)cc(-c3ccccc3)cc2-c2ccccc2)cc1 | 56* | -2 | 3 | -1 | 2 | 4 | 56*
COc1ccc2[nH]c3c(c2c1)CCN=C3C | 82* | 2 | 4 | -4 | x | -6 | 41
O=C(COc1ccccc1F)N1CCN(CCN2C(=O)c3cccc4cccc(c34)C2=O)CC1 | -6 | -2 | 5 | 38* | -1 | 8 | x | LYPLA2 confirm=35*
CCCC[C@@H](C)C[C@@H](C)C(=O)N(C)[C@@H](CC(C)C)C(=O)N[C@H](C(=O)N(C)[C@H](C(=O)N1C[C@@H](O)C[C@H]1C(=O)N1C(=O)C=C[C@@H]1C)C(C)C)C(C)OC(C)=O (stereo partly drawn) | 50* | x | x | x | x | x | 48*
[O-]c1ccccc1-[n+]1c(-c2ccccc2)cc(-c2ccccc2)cc1-c1ccccc1 | 45* | -4 | 1 | -1 | -4 | -2 | 54*
C=CCn1c(O)c(C(CC)=NCc2ccc3c(c2)OCO3)c(=O)[nH]c1=O | 55* | 2 | 2 | 3 | 1 | 0 | 53*
SMILES | PREPL inh | Fam108B counter | PME-1 inh | LYPLA2 inh | MEX-5 binding | LYPLA1 counter | PREPL confirm | others
CC(C)CC12CN3CCN(CC(C3)C1O)C2 (stereo not drawn) | 12 | -3 | 0 | 0 | -1 | 3 | x
COc1ccc(OC)c(-n2c(O)c(/C=C3\C=Nc4ccccc43)c(=O)[nH]c2=O)c1 | 5 | -2 | -5 | 1 | -5 | 2 | x
CC1=NN=C(c2ccc(N)cc2)c2cc3c(cc2C1)OCO3 | 9 | 4 | 1 | -9 | x | -4 | x
O=C(COc1ccc(Cl)cc1)N1CCN(Cc2ccc([N+](=O)[O-])cc2)CC1 | 1 | -2 | -3 | 57* | 2 | 9 | x | LYPLA2 confirm=61*;LYPLA2 ABPP=47
COc1ccc(OCC(=O)N2CCN(Cc3nc4cc([N+](=O)[O-])ccc4n3C)CC2)cc1 | 7 | 0 | 4 | 3 | -1 | 2 | x
COc1ccc(C(O)P(=O)(OC(C)C)OC(C)C)cc1 (stereo not drawn) | 2 | 0 | -1 | 0 | -1 | 0 | x
CC1CN=C(Nc2ccc(F)cc2)S1 (stereo not drawn) | 18 | -5 | 2 | -5 | -1 | 0 | x
CC1(C)C[C@H]2C=C(C=O)[C@]3(C=O)C[C@]3(C)[C@H]2C1 | 22 | -1 | -5 | 3 | 2 | 1 | x
Cc1ccc(N)cc1N | 54* | x | -4 | 3 | x | -1 | 4
COC(=O)C1=C(c2c(C)noc2C)C[C@@H]2CC[C@H]1N2C(=O)NCCOc1ccccc1 | 15 | x | 2 | 3 | x | 3 | x
CCN1CC2(COC(=O)c3ccccc3N)CCC(OC)C34C5CC6C(OC)CC(O)(C5C6OC)C(O)(C(OC)C23)C14 (stereo not drawn) | 45* | -2 | 5 | 2 | x | 1 | 45*
CCN1C[C@]2(COC(=O)c3ccccc3N)CC[C@H](OC)C34[C@@H]5C[C@H]6[C@H](OC)[C@@H]5[C@](O)(C[C@@H]6OC)[C@@](O)([C@H]13)[C@@H](OC)[C@@H]42 | 53* | -1 | 0 | 5 | 4 | 0 | 46*
Cc1ccc(/C=C2\C(=O)NC(=S)N(c3cccc(F)c3)C2=O)o1 | -6 | -2 | -11 | -6 | -8 | -11 | x
CC(=O)O[C@@H]1/C=C/[C@](C)(O)C[C@@H](C)C/C=C/[C@H]2[C@H](O)C(C)=C(C)[C@H]3[C@H](Cc4ccccc4)NC(=O)[C@@]123 | 8 | 3 | 7 | 5 | 1 | -3 | x
